# Source: PubChem (National Center for Advancing Translational Sciences (NCATS))
# Pf Dd2 inh: inhibitors of Plasmodium falciparum Dd2 growth; P. falciparum Dd2 growth, SYBR Green, 72 h; 4.3% of 120,000 active; AID 1347417; Potency, µM (series often up to 28.9 µM), without a hit: at the highest dose activity, negative = inhibition, usual class: inhibitors; active = well fitted inhibition curve with a large enough effect;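 note: plate controls were DMSO vehicle for no effect and reference drug for full effect; nearly all actives have a fitted effect of over 65% in size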
#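 Readout: SYBR Green fluorescence, 485 nm excitation, 535 nm emission, after ~16 h lysis at 37C. Before that, Dd2-infected red cells (2.5% hematocrit) grew 72 h with compound, 29 uM top final concentration.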
# * = called active by the depositor; i = inactive; [ ] = remark or other dose. The entries come from a sample that favours hits as a whole. Potency is the fitted concentration of half-maximal effect.
SMILES,Pf Dd2 inh
O=C1CCSC2(C(=O)N(Cc3ccc(F)cc3)c3ccccc32)N1c1ccc(F)c(F)c1 (stereo not drawn),-6.0%
N#Cc1cccc(CN2CCc3ncc(C(=O)NCCOc4ccccc4)n3CC2)c1,-1.2%[44.1 µM]
COc1ccc(-c2nc(C(=O)NC3CC3)n3ccccc23)cc1,11.2µM*
O=C(CCc1ccccc1)N(Cc1cccnc1)c1nc2c(F)cccc2s1,i
Cc1ccc(NC(=O)CN2C(=O)C(C)(C)c3ccccc32)cc1,-12.3%
N#Cc1ccc(C(=O)N[C@H]2[C@H](O)[C@H](O)C[C@@H]2c2ccc(C(F)(F)F)nc2)cc1,-7.6%[44.1 µM]
CCOc1cc(=O)n2c(c1C(=O)Nc1cccc(C(F)(F)F)c1)CCCC2,0.1%
CN(Cc1ccccc1C(F)(F)F)Cc1ccnn1C,-2.7%[44.1 µM]
CCOc1ccccc1NC(=O)N1CCC(c2noc(COC)n2)C1 (stereo not drawn),-7.1%
COc1nc2nc(CCc3ccccc3)n(C)c2cc1-c1ccncc1,-11.6%[44.1 µM]
CC1CCCN(Cc2c(O)ccc3c(=O)c(-c4ccc(Cl)cc4)c(C(F)(F)F)oc23)C1 (stereo not drawn),0.708µM*
COc1cc(Cl)c(C)cc1NC(=O)c1cn(CC(C)C)c(=O)c2cc(OC)c(OC)cc12,-0.3%
Cc1[nH]c2c(F)cccc2c1CC(=O)N(C)Cc1ccc2nsnc2c1,-0.6%
CCCN1CCCC12Cc1ccccc1CN(C(=O)CNC(C)=O)C2 (stereo not drawn),9.3%
CCOC(=O)c1cccc(NC(=O)CCn2nc(C)c3c(C)n(-c4ccccc4)nc3c2=O)c1,2.51µM*
CC1=C[C@@H](CNC(=O)C2CC2)[C@H](C(C)C)C[C@H]1CC(=O)N1CCOCC1,i
COc1cccc(C(=O)N2CCn3nnc(CCC(=O)NC4CC4)c3C2)c1,7.9%
COc1ccc(Cl)cc1NC(=O)CCC1CCCN(Cc2ccc3c(c2)OCCO3)C1 (stereo not drawn),i
COc1cncc([C@@H](NC(=O)c2coc3ccccc23)C2CC(O)C2)c1 (stereo partly drawn),0.1%
COc1cc(N2CCC(CO)(Cc3ccccc3C(F)(F)F)CC2)ncn1,-17.3%
CCN1c2cc(C(=O)NCc3cccc(C)c3)ccc2C(=O)N2CCCCC21 (stereo not drawn),i
O=C(O)C(c1cc2ccccc2o1)N1CCC(CCN2CCCC2=O)CC1 (stereo not drawn),-7.6%
C=CCN1CC2(CCC1=O)CCN(C(=O)CC1CCCCN1C)CC2 (stereo not drawn),3.4%
O=S(=O)(c1cccnc1)N1CC(F)(F)C[C@H]1c1nc(C2CC2)no1,-7.1%
O=C(Cc1c[nH]c2ccccc12)N1CCC(c2noc(C3CC3)n2)C1 (stereo not drawn),i[5.79 µM]
SMILES,Pf Dd2 inh
COc1ccc(-c2[nH]nc3ncc(C(=O)NCc4ccccc4)nc23)c(C)c1,i
COc1cccc(Nc2cc(CN3CCC(C)(NC(C)=O)CC3)cc(OC)c2)c1,i
CCOc1ccc2c(c1)c(=O)c(S(=O)(=O)c1ccc(C)cc1)cn2CC(=O)Nc1ccc(C)cc1,i
CN(C)Cc1ccc(-c2cc(-c3ccc(=O)[nH]c3)c3cncn3c2)cc1,2.7%[44.1 µM]
Cc1ccc(S(=O)(=O)N2C[C@@H]3OCC(=O)N(Cc4ccc(F)cc4)[C@@H]3C2)cc1,i
COc1cc(CN2C[C@@H](CO)[C@H](NC(=O)c3ccccc3)C2)ccc1F,5.62µM*
COCCn1cnc2ccc(N3CCCC3)nc2c1=O,-18.4%[44.1 µM]
CN1C[C@@H](CO)[C@H](NC(=O)c2ccccc2)C1,11.5%
COc1ccccc1C(=O)N1CCc2nc(C(C)C)nc(-c3ccc(Cl)cc3)c2CC1,-28.1%
O=C1C(c2ccc(C(F)(F)F)cc2)=C(Nc2ccc(Cl)cc2)c2ccccc21,0.891µM*
COc1cccc(CCC(=O)N2CCCC(Nc3ccc(F)cc3)C2)c1 (stereo not drawn),-11.3%
CC(=O)N[C@H]1CN(S(=O)(=O)N(C)Cc2ccccc2)C[C@@H]1C1CC1,-6.0%
CN1C[C@@H](NS(C)(=O)=O)C[C@H]1c1nc(-c2ccc(Cl)cc2)no1,i
CNC(=O)[C@@H]1CN(S(=O)(=O)Cc2ccccc2)C[C@H]1COC,8.5%
O=C1C2=C(Nc3ccccc3SC2c2ccc(C(F)(F)F)cc2)c2ccccc21 (stereo not drawn),4.47µM*
Cc1ccc(CN2C(=O)C(O)(c3c(C)[nH]c4ccccc34)c3ccccc32)cc1 (stereo not drawn),-13.9%
C[S+](=O)([O-])c1ccc(-c2nc(C(=O)N3CCN(c4ncccn4)CC3)n3ccncc23)cc1,11.2µM*
Cc1ccc(NC(=O)CN(C)S(=O)(=O)c2cccc3cccnc23)cc1F,i
COCCCNC(=O)c1cc2c(-c3cccc(OC)c3)nn(C)c2s1,i
CCCCNC(=O)c1ccc2c(c1)N(CC)C(=O)c1ccccc1S2,0.9%
CC(C)NC(=O)NC1CC2(CCN(Cc3ccc(O)cc3)CC2)c2ccccc21 (stereo not drawn),2.82µM*
Cn1nccc1CN1CCC(N2CCOCC2=O)CC1,22.6%[44.1 µM]
COc1cccc(-c2noc(Nc3ccc4c(c3)OCCO4)n2)c1,-21.0%
O=C1Cc2c(-c3cccc4ccccc34)n[nH]c2CN1Cc1ccccn1,-4.3%[44.1 µM]
COc1ccc2cc(CN3CCC(OC)CC3)c(-c3cccc(C)c3)nc2c1,10µM*
SMILES,Pf Dd2 inh
C=CCn1cc2c3c(cccc31)[C@H](CC(C)C)N[C@H](C(=O)NC1CCC1)C2,12.6µM*
Cc1nnc2ccc(NCc3ccc(F)cc3)nn12,-9.5%
CCc1ccc(CN2CCC(CNC(=O)C(C)(C)C)CC2)nc1,i
Cc1[nH]c2ccccc2c1C1(O)C(=O)N(Cc2ccccc2)c2ccc(Cl)cc21 (stereo not drawn),10µM*
CC(C)CCN1C(=O)CC[C@@]2(C(=O)NCc3ncc[nH]3)CCCC[C@H]12,7.8%
Cc1cccc(C)c1Nc1c(-c2cccs2)nc2ncccn12,-13.1%
COc1ccc(NC(=O)N2CCc3c(C(=O)N(C)C)cccc32)cc1,i
Cc1ccccc1Nc1n[nH]c(C(O)c2cccc(C(F)(F)F)c2)n1 (stereo not drawn),i
O=C(O)CCc1ccnc(N2CCCC2)c1,6.8%
CN1c2cc(C(=O)Nc3ccccc3)ccc2C(=O)N2CCCCC21 (stereo not drawn),i
CC(=O)N1CCCCCC1c1nc(-c2ccncc2)no1 (stereo not drawn),15.3%
CC/C=C\CCc1c(-c2ccccc2)ncn1CCN1CCN(C)CC1,4.47µM*
COc1ccc(N2CCN(C(=O)CSc3nc4ccccc4nc3Cc3ccc(Cl)cc3)CC2)cc1,i
CSCC(=O)Nc1ccc2n(c1=O)C[C@H]1C[C@@H]2CN(C(=O)c2ccccc2)C1,-13.1%[44.1 µM]
O=C(Nc1cccc2ccccc12)N[C@H]1CO[C@H]2[C@@H]1OC[C@@H]2n1nnnc1-c1ccc2c(c1)OCO2,-29.9%
